Screening results (PubChem BioAssay)
Only some compounds are listed: those with a hit (about 19% of all), similar ones and a draw of the others.
HT1080 IDH1KD tx = qHTS for induction of synthetic lethality in tumor cells producing 2HG: qHTS for the HT-1080-IDH1KD cell line; HT-1080 IDH1 knockdown viability, ATP luminescence, 48 h; Potency, µM (titrated, usually from 46.1 µM), inactives show at the highest dose activity, negative = toxicity, most hits filed as cytotoxic; 2% of 360,000 active; AID 686971, 2013;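 note: potency is the fitted concentration of half-maximal effect; 0% = DMSO wells and -100% = cell-free medium wells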
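Luminescent ATP read-out (CellTiter-Glo, 10 min at room temperature) after 48 h compound exposure at 37 °C gave viability of IDH1-knockdown HT-1080 cells. Activity was normalised to DMSO and cell-free wells, then fitted as concentration-response curves.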
DT40 TDP1 CPT = qHTS for Inhibitors of human tyrosyl-DNA phosphodiesterase 1 (TDP1): qHTS in cells in presence of CPT; chicken DT40 Tdp1-/-;hTDP1 cells + 20 nM CPT, ATP luminescence, 48 h; Potency, µM (top dose mostly 46.2 µM), for inactives: at the highest dose activity change, negative = growth inhibition, usual class: inhibitors; 12% of 420,000 active; AID 686979, 2013; note: potency is the fitted concentration of half-maximal effect; nearly all actives have a fitted effect of over 55% in size
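Cell growth measured by CellTiter-Glo luminescence after a minimum 48 h, 37 C compound exposure with 20 nM CPT in Tdp1-knockout DT40 cells stably expressing hTDP1, seeded 400/well; qHTS titration format.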
TDP1 cell noCPT = qHTS for Inhibitors of human tyrosyl-DNA phosphodiesterase 1 (TDP1): qHTS in cells in absence of CPT | Potency, µM (series often up to 46.2 µM), inactives show top-dose activity change, negative = growth inhibition, actives largely listed as inhibitors | DT40 Tdp1-/- hTDP1 cells, no CPT, ATP luminescence, 48 h | 15% of 420,000 active; note: potency is the fitted concentration of half-maximal effect; nearly all actives have a fitted effect of over 55% in size
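DT40 Tdp1-/-;hTDP1 cells, no CPT (DMSO vehicle only), 400 cells/well; compounds pin-transferred; ≥48 hr, 37 °C; CellTiter-Glo 30 min RT dark, luminescence read.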
ELG1 DNA repair = qHTS screen for small molecules that inhibit ELG1-dependent DNA repair in human embryonic kidney (HEK293T) cells expressing luciferase-tagged ELG1 | HEK293T ELG1-luciferase reporter, luminescence, 16 h; DNA damage induced by 5-fluorouridine | 2.3% of 330,000 active | AID 504467, 2011 | Potency, µM (titrated, usually from 46.1 µM), for inactives: top-dose activity change, negative = inhibition, usual class: inhibitors; note: potency is the fitted concentration of half-maximal effect; nearly all actives have a fitted effect of over 55% in size
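Cells (2,000 per well) received 5-fluorouridine plus test compound or DMSO and were incubated 16 hr at 37 °C, 5% CO2. Luciferase activity was read by luminescence 30 min after ONE-Glo addition; signal suppression marked inhibition of damage-induced ELG1 function.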
HT1080NT lethal = qHTS for induction of synthetic lethality in tumor cells producing 2HG: qHTS for the HT-1080-NT fibrosarcoma cell line; AID 686970, 2013; 1.6% of 360,000 active; HT-1080-NT fibrosarcoma viability, CellTiter-Glo ATP luminescence, 48 h; Potency, µM (doses to about 46.1 µM), inactives show at the top dose activity, negative = less viability, actives largely listed as cytotoxic;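 note: NT is the 2HG producing partner of a matched IDH1 knockdown line; potency is the fitted concentration of half-maximal effect; 0% = DMSO-treated cells and -100% = media-only wells without cells; nearly all actives have a fitted effect of over 55% in size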
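Compounds were tested in concentration-response format on HT-1080-NT cells for 48 hours at 37 degrees C. Cell viability came from CellTiter-Glo luminescence; curves were classified by r2, response magnitude and activity.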
IL1B secr inh = qHTS for Inhibitors of Inflammasome Signaling: IL-1-beta AlphaLISA Primary Screen; 4.7% of 360,000 active; THP-1 LPS/ATP IL-1B secretion, AlphaLISA, 16 h; hits give low values; activity change, % at 57.5 µM; in the data active = activity change below about -50%; inconclusive = mostly about -30% to -49%
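THP-1 cells pretreated 1 hr with compounds (up to 57.5 uM final), then stimulated with LPS (250 ng/mL final) plus ATP (1.25 mM final); secreted IL-1B measured by AlphaLISA after 16 hr, decreased signal indicating inhibition.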
* marks the source's active call; other numbers are inactive results; ? = inconclusive; / = no result given. Unless noted, calls come from the whole dose curve; as a rule, active = well fitted curve in the direction sought with a large enough effect; inconclusive = small, poorly fitted or top-dose-only effect, or another doubt; inactive = no such curve, though single readings can be large; an effect the other way counts as inactive or inconclusive. Unless noted, % is set by controls: 0 for no effect and ±100 for the full control effect.

SMILES	HT1080 IDH1KD tx	DT40 TDP1 CPT	TDP1 cell noCPT	ELG1 DNA repair	HT1080NT lethal	IL1B secr inh
O=C(c1ccc(CS(=O)Cc2ccccc2Cl)o1)N1CCN(c2ccccn2)CC1 (configuration not stated)	-0.6%	?	16.4µM*	20.6µM*	-11.8%	41.7
COC(=O)c1ccc(CC(=O)c2nc3ccccc3s2)cc1	-3.7%	-2.4%	-18.8%	?	-6.6%	36.7
Cc1cccc(C(=O)N2CCc3cc(CNC(=O)c4ccc(Br)o4)ccc32)c1	/	18.4µM*	?	/	/	/
CCCSc1ncc(Cl)c(C(=O)Nc2ccc(S(=O)(=O)N3CCCCC3C)cc2)n1 (configuration not stated)	/	?	8.2µM*	/	/	/
CCOc1ccccc1NC(=O)CN(C)S(=O)(=O)c1ccc2nc(C)sc2c1	/	-6.0%	-28.3%	/	/	/
COc1ccc(-n2ccnc2SCC(=O)Nc2nnc(C)s2)cc1	/	?	-7.1%	/	/	/
CC1=CC2=NC(=O)CC(C)(C(=O)N(CC(=O)NC3CCCC3)c3cc(C)cc(C)c3)N2C=C1 (configuration not stated)	13.4%	13µM*	20.6µM*	-3.1%	7.0%	-7.5
CCC1(c2ccc(F)cc2)NC(=O)N(CC(=O)Nc2cc(C)on2)C1=O (configuration not stated)	0.9%	-14.3%	1.1%	7.6%	0.5%	23.5
Cc1nn(Cc2ccc(Cl)c(Cl)c2)c(C)c1NC(=O)c1noc2c1CCc1ccccc1-2	/	5.8µM*	5.8µM*	/	/	/
CCOc1ccc(Br)cc1S(=O)(=O)Nc1ncn[nH]1	0.0%	-5.2%	-8.4%	16.5%	0.0%	1.4
COc1cccc(NC(=O)C(Sc2nnc(-c3ccncc3)n2-c2ccc(Cl)cc2)c2ccccc2)c1 (configuration not stated)	?	16.4µM*	20.6µM*	-17.1%	?	-9.4
Cc1ccc(NC(=O)c2cccc3c2C(=O)N(C2CCCCC2)C3)c(C)c1	-4.8%	-9.4%	?	11.3%	-0.6%	-6.0
FC(F)(F)c1ccnc(Sc2n[nH]c(C(F)(F)F)n2)c1	-8.1%	-25.7%	?	-7.7%	-5.1%	44.4
O=C(N/N=C/c1ccsc1)c1c[nH]c2ccccc12	2.6%	-14.6%	-18.6%	?	-2.6%	?
COc1cccc(CN2CCC2(C)C(=O)Nc2ccc(C)cc2)c1F (configuration not stated)	-17.6%	16.4µM*	23.1µM*	/	?	0.8
CCN1CCCC1CN(Cc1cc2ccc(C)cc2[nH]c1=O)C(=S)Nc1ccc(OC)cc1OC (configuration not stated)	?	?	?	-5.7%	?	-51.8*
O=CNc1cc(-c2ccccc2Oc2ccccc2)cn2c(-c3ccc(F)cc3)cnc12	?	?	10.3µM*	/	?	10.5
COc1ccc(NC(=O)c2cc(C3CCCCN3S(C)(=O)=O)on2)c(C)c1 (configuration not stated)	?	-11.2%	-3.5%	/	13.5%	0.0
COc1cccc(C(=O)NCCS(=O)(=O)NCCCc2ccccc2)c1	0.2%	-20.5%	-16.0%	-1.4%	5.7%	0.0
[O-][n+]1cccc(CO)c1	/	22.2%	1.3%	/	/	/
Cc1occc1-c1nnc(SCC(=O)Nc2nccs2)n1CCc1ccccc1	-3.8%	14.6µM*	18.4µM*	?	-18.6%	-11.9
